Assay results taken from PubChem BioAssay (NCATS).
Unmarked numbers belong to inactive results. Inconclusive results are not listed. The source made the active and inactive calls. Unless noted, calls follow the shape of the dose curve; as a rule, active = well fitted curve in the direction sought with a large enough effect; inconclusive = small, poorly fitted or top-dose-only effect, or another doubt; inactive = no such curve, though single readings can be large; an effect the other way counts as inactive or inconclusive.

Test system: not listed separately
Test: S16 Schwann cell PMP22 intronic element beta-lactamase assay (AID 624044; calls by dose curve; also: nearly all actives have a fitted effect of over 15% in size; also: potency is read from the fitted curve at half-maximal effect;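 as to ratio activity, negative = inhibition: 0% = DMSO and -100% = potassium clavulanate positive control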)
Settings: S16 rat Schwann cells, PMP22 element beta-lactamase FRET, 24 h; ratio activity, negative = inhibition: at 38.3 µM (top of the series)
Summary of the method: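 Beta-lactamase reporter under a PMP22 intronic regulatory element in stable S16 rat Schwann cells; 24 h compound exposure. 460 nm blue signal normalized between DMSO (0%) and potassium clavulanate, with 535 nm FRET tracking viability; curves classed by r2 and response.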

Row | SMILES | Potency
1 | CC[C@]1([C@H]2O[C@@H]([C@@H]3O[C@](O)(CO)[C@@H](C)C[C@H]3C)C[C@H]2C)CC[C@@H]([C@]2(C)CC[C@@]3(C[C@@H](O)[C@@H](C)[C@@H]([C@H](C)[C@H](OC)[C@H](C)C(=O)O)O3)O2)O1 | 0.562 µM (active)
2 | CNC1=CN(O)C(c2ccccc2)=c2cc(Cl)ccc2=N1 | inactive
3 | CC(C)=O | inactive

Molecular target: Peroxisome proliferator-activated receptor alpha (Homo sapiens) (UniProt Q07869)
Test: qHTS assay for small molecule agonists of the peroxisome proliferator-activated receptor alpha (PPARalpha) signaling pathway (AID 651778); also: % of control where 0% means no effect
Settings: PathHunter PPARalpha complementation, chemiluminescence, 6 h; max response: hits give high values
Summary of the method: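 Cells plated at 2,000/well and held overnight at 37 C, 5% CO2, then compound added by pin tool for 6 hr; after PathHunter detection reagent and 60 min at room temperature, chemiluminescence from enzyme complementation was read.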

Chain of Peroxisome proliferator-activated receptor alpha (Homo sapiens) (Q07869 whole entry, looked up): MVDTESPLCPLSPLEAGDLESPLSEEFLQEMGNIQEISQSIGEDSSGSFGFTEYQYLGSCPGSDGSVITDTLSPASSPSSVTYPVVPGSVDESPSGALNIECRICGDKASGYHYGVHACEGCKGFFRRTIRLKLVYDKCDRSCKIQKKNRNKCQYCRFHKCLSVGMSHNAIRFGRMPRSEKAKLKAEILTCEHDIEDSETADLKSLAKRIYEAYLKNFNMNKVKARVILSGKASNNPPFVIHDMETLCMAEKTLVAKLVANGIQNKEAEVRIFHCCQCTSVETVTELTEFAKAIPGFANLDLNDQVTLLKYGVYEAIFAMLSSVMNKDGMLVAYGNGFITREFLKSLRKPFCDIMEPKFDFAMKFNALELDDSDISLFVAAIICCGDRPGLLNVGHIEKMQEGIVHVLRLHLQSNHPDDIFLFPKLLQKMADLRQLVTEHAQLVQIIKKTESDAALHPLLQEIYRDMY

Row | SMILES | max response [%]
4 | CSc1nc(NC(C)C)nc(NC(C)C)n1 | 8.44
5 | CCCCN(CC)c1c([N+](=O)[O-])cc(C(F)(F)F)cc1[N+](=O)[O-] | -2.71
6 | N#Cc1c(Cl)c(Cl)c(Cl)c(C#N)c1Cl | -3.28
7 | O=C1C=C2C(=CCOC2O)O1 (configuration not stated) | 0.776

Test system: not listed separately
Test: qHTS assay for small molecule agonists of the antioxidant response element (ARE) signaling pathway measured by Nrf2-dependant transcriptional activity (AID 720636; active = well fitted curve in the direction sought with a large enough effect in the repeat runs; an effect the other way counts as inactive or inconclusive;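 also: HepG2 cells with an ARE-driven luciferase reporter; % of control where 0% means no effect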)
Settings: ARE-luc HepG2, Nrf2 luciferase reporter, 16 h; series mostly up to 92.4 µM
Summary of the method: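 Cells: ARE-luc HepG2 with Nrf2-responsive luciferase. Medium contained 1% dialyzed FBS. Compound exposure lasted 16 hr at 37 C and 5% CO2, followed by ONE-Glo luciferase detection.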

Row | SMILES | Potency
8 | CSc1nc(NC(C)C)nc(NC(C)C)n1 | inactive
9 | CCCCN(CC)c1c([N+](=O)[O-])cc(C(F)(F)F)cc1[N+](=O)[O-] | inactive
10 | N#Cc1c(Cl)c(Cl)c(Cl)c(C#N)c1Cl | inactive

Test system: not listed separately
Test: qHTS assay for small molecule agonists of the antioxidant response element (ARE) signaling pathway measured by Nrf2-dependant transcriptional activity - cell viability counter screen (AID 720653; active = well fitted curve in the direction sought with a large enough effect in the repeat runs; an effect the other way counts as inactive or inconclusive; also: potency is read from the fitted curve at half-maximal effect; as to max response: % is scaled to controls: 0 for no effect and ±100 for the full control effect)
Settings: ARE-bla HepG2 viability, CellTiter-Glo ATP luminescence, 16 h; max response: hits give low values
Summary of the method: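 ARE-bla HepG2 cells (2,000/well) rested 5 hrs at 37C/5% CO2, then exposed to compounds in DMSO for 16 hrs. Viability was read in the same wells as intracellular ATP by luminescence, 30 min at room temperature after reagent addition.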

Row | SMILES | max response [%] | Potency
11 | CSc1nc(NC(C)C)nc(NC(C)C)n1 | 9.37 | –
12 | CCCCN(CC)c1c([N+](=O)[O-])cc(C(F)(F)F)cc1[N+](=O)[O-] | -14.4 | –
13 | N#Cc1c(Cl)c(Cl)c(Cl)c(C#N)c1Cl | – | 70.8 µM (active)

Test system: not listed separately
Test: qHTS assay for cell viability of HEK293 cells (AID 743288); also: nearly all actives have a fitted effect of over 50% in size; also: potency is read from the fitted curve at half-maximal effect; as to max response: % is scaled to controls: 0 for no effect and ±100 for the full control effect
Settings: ATP luminescence (CellTiter-Glo), 18 h; max response: hits give low values
Summary of the method: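 After 18 h compound exposure at 37 C, parental HEK293 cells (2,000/well) are lysed with CellTiter-Glo and luminescence is read following 30 min at room temperature.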

Row | SMILES | max response [%] | Potency
14 | CSc1nc(NC(C)C)nc(NC(C)C)n1 | 2.18 | –
15 | CCCCN(CC)c1c([N+](=O)[O-])cc(C(F)(F)F)cc1[N+](=O)[O-] | -10.2 | –
16 | N#Cc1c(Cl)c(Cl)c(Cl)c(C#N)c1Cl | – | 15.8 µM (active)
17 | O=C1C=C2C(=CCOC2O)O1 (configuration not stated) | – | 8.91 µM (active)
